Screening results from PubChem.
Sampled rows, rich in hits. Any-hit rate of the full collection: about 1.2%.
PKA-R2B act – activators of human PKA-R2B complex; PKA-R2B holoenzyme dissociation, Cy5-IP20 fluorescence polarization; R2B truncated from residue 108, S112A mutant; 0% DMSO only, 100% 113 µM cGMP; 0.079% of 340,000 active; activation, % at 11.4 µM;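 active = activation above a cutoff set at the mean over all compounds plus 3 SD, cut at about 18% in these data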;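 also: higher means more holoenzyme dissociation and a rise in polarization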
Rev-erbA mod – Rev-erb alpha (human) modulation. P20393. Rev-erbα–FITC-DNA binding, fluorescence polarization, 90 min. 0.79% of 370,000 active. activity, % at 10 µM;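 active = activity above about 14%, limit read from the data; passing the limit was not always enough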;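 also: 0% = DMSO wells with 35 nM protein and 100% = DMSO wells with 750 nM protein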
PKA-R1A act – PKA-R1A complex activation. PKA-R1A dissociation, Cy5-IP20 fluorescence polarization; scaled: DMSO 0%, 113 µM cGMP 100%. P00514+P68181. activation, % at 11.4 µM. AID 504707. 0.083% of 340,000 active;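 active = percent activation above the mean of all tested compounds plus 3 SD, cut at about 19% in these data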;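 also: higher means more PKAc released from R1A so a rise in polarization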
PG9 Ab binder – small molecules binding HIV-1 gp120 antibody PG9; AID 624416; TR-FRET gp120-PG9 antibody binding; inhibition, % at 6.7 µM; 0.43% of 360,000 active; in the data active = inhibition above about 8.5%
R2B FP artifact – FP assay interference, PKA-R2B counter-screen. shares compounds with PKA-R2B act. FP artifact counterscreen, fluorescence polarization. activation, % at 11.4 µM. 6% of 270 active; in the data active = activation above about 20%;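 also: Cy5 labelled IP20 peptide probe with compound but no PKA protein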
PKA-R2B act conf – PKA-R2B complex activation, confirmation | shares compounds with PKA-R2B act | fluorescence polarization | activation, % at 11.4 µM | 9% of 270 active | AID 504797; in the data active = activation above about 19%
* = called active by the depositor; i = inactive; nt = not tested or not shown; + = active, no number.

SMILES | PKA-R2B act | Rev-erbA mod | PKA-R1A act | PG9 Ab binder | R2B FP artifact | PKA-R2B act conf
CN(Cc1ccccc1F)C(=O)C1CCCN(c2ncccn2)C1 (stereo not given) | nt | 1.6 | nt | nt | nt | nt
Cc1ccc2nc(SCCC#N)nc(C)c2c1 | -0.4 | -0.2 | 1.1 | 2.9 | nt | nt
O=C(COc1cccc(-n2cnnn2)c1)Nc1ccc([N+](=O)[O-])cc1 | 20.2* | -11.6 | 3.5 | 2.1 | 2.4 | 3.4
Cc1ccccc1-c1nc(Cc2ccc(Cl)cc2)no1 | 19.3* | 1.8 | -2.1 | 1.9 | -1.9 | -0.9
C=CCN1C(=O)[C@@H](CC(=O)NCc2ccc(OC)c(OC)c2)[C@]2(C(=O)OCC)CCCCC/C=C/12 | nt | 1.4 | nt | nt | nt | nt
O=C(NCc1ccccc1)Nc1ccccc1C(=O)N1CCCC1 | nt | -1.7 | nt | nt | nt | nt
O=C1CCC/C1=C/Nc1cccc(F)c1 | 19.0* | 3.9 | -0.7 | -2.7 | 5.2 | 4.7
O=C(O)c1sccc1SCc1ccc(Cl)cc1Cl | 22.9* | 4.1 | 9.5 | -0.4 | 2.5 | 15.2
Cc1ccc(C(NC(=O)N2CCOCC2)C(Cl)Cl)cc1F (stereo not given) | 22.4* | 0.6 | -11.0 | -1.1 | 4.9 | 5.0
O=C1C2=C(SCCS2)C(=O)N1c1ccccc1 | 24.0* | -5.2 | -9.4 | -2.5 | -2.6 | -1.8
COc1ccc(-c2nc3c(c(=O)[nH]c(=O)n3Cc3ccccc3)n2CCO)cc1 | 1.4 | 0.5 | -3.9 | -0.9 | nt | nt
COCCNC(=O)CN(Cc1ccccc1)C(=O)CCC(=O)Nc1nccs1 | 19.1* | 6.2 | 0.0 | -1.1 | 2.4 | -4.3
CCCN(C(=O)c1ccco1)c1nnc(-c2ccncc2)s1 | 4.3 | 0.9 | -14.7 | 0.3 | nt | nt
Nc1[nH]c(C(=O)c2ccccc2)c(-c2ccc(Cl)cc2Cl)c1C(=O)c1cccs1 | nt | -2.1 | nt | nt | nt | nt
C[C@@]12CCC=C[C@H]1[C@H](c1ccccc1Br)N(Cc1ccccc1)C2=O | 11.1 | -4.0 | 2.3 | -0.7 | -2.7 | -2.7
COC(=O)c1cccc(Nc2cc(C)nc(-c3ccccc3O)n2)c1 | -14.4 | 12.4 | -7.3 | -0.1 | nt | nt
Cc1nc(CCNC(=O)CC2C(=O)NCCN2Cc2ccoc2)nc2c1CCCC2 (stereo not given) | 22.6* | -8.1 | 4.2 | 3.1 | 3.2 | 3.0
CCCN(C)C[C@@H]1Oc2ncc(Br)cc2C(=O)N([C@@H](C)CO)C[C@H]1C | 20.4* | -3.9 | 3.2 | 0.5 | 5.2 | 3.4
Cc1nc2scc(C)n2c(=O)c1S(=O)(=O)Nc1ccc(F)cc1 | 21.7* | 4.9 | 11.8 | -1.1 | 4.4 | 1.8
CCN1C/C(=C/c2cccc([N+](=O)[O-])c2)C(=O)/C(=C/c2cccc([N+](=O)[O-])c2)C1 | 18.7* | 2.6 | -3.9 | 7.2 | 1.8 | 2.3
CO[C@H]1C[C@H](O[C@H]2[C@H](C)[C@@H](O[C@@H]3O[C@H](C)C[C@H](N(C)C)[C@H]3O)[C@@H](C)C[C@]3(CO3)C(=O)[C@H](C)[C@@H](O)[C@@H](C)[C@@H](C)OC(=O)[C@@H]2C)O[C@@H](C)[C@@H]1O | nt | 2.5 | nt | nt | nt | nt
CCN(CC)c1ccc(NC(=O)Cn2c(C(C)NC(=O)c3ccccc3)nc3ccccc32)cc1 (stereo not given) | 18.6* | -1.2 | 0.5 | -2.1 | -3.4 | -3.0
O=C(CSc1nc2nc3c(cc2c(=O)n1-c1ccccc1)CCCC3)Nc1cccc2ccccc12 | 19.2* | 8.3 | 0.2 | -0.6 | 1.6 | 3.3
COc1ccccc1C1C(C(N)=O)=C(C)Nc2nc(-c3ccccc3Cl)nn21 (stereo not given) | -4.3 | 3.2 | -13.1 | -0.8 | nt | nt
O=C1N2Cc3ccccc3C2CS(=O)(=O)N1CCc1ccccc1 (stereo not given) | nt | -0.1 | nt | nt | nt | nt
COC(=O)[C@]12C[C@H](CC(=O)NCc3ccc(C)o3)C(=O)N(Cc3ccco3)C1=C[C@H](C(C)C)O[C@@H]2C1CC1 | nt | 1.0 | nt | nt | nt | nt
Cc1ccc(C(=O)NCC(=O)N2CCN(c3ccccc3)CC2)cc1 | 21.3* | -0.8 | 15.9 | -1.3 | -2.8 | -2.9
C=CCNC(=O)c1onc(CSc2ccncc2)c1C(=O)NCC=C | 22.4* | -4.3 | -9.4 | -0.1 | 2.9 | 0.0
Cn1c2ccccc2c(=O)c2cc(C#Cc3ccccn3)ccc21 | -3.9 | 0.0 | 7.5 | 1.0 | nt | nt
COc1ccc(C2CC(c3ccccc3O)=NN2C(=O)c2ccccc2)cc1OC (stereo not given) | -4.9 | -1.7 | -9.5 | -0.6 | nt | nt
